# Experimental data reported in PubChem BioAssay.
# Active and inactive are the calls of the source.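 How the source made its calls, unless noted: active means compound raises insulin release from rat beta cells at 5 mM glucose, no numeric limit stated; inactive means the rest.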
# Columns and labels:
# [1] = stimulators of nuclear beta-catenin in C2C12, primary screen, imaging, WNT3A-conditioned medium, mouse C2C12, NPC library (AID 1117326; in the data active means nuclear beta-catenin stimulation mostly above about 4.2%, no sharp cut-off; inactive means mostly below about 10%; further: reference of the scale not given here); conditions: stronger effect = higher value
# [2] = stimulators of insulin release from INS-1E, primary screen, cell-based, 5 mM glucose, NPC library (AID 1117329); conditions: rat INS-1E insulin secretion, at 10 µM, stronger effect = higher value; further: reference of the scale not given here
# [3] = growth inhibition of GSK3B-pretreated HCT116 cells – cell-based, CellTiter-Glo, 0.2 to 20 µM (AID 1117336;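 active means compounds lowering colon cancer cell viability after pretreatment blocking the GSK3B kinase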); conditions: HCT116 viability after GSK3B inhibitor, at 20 µM, stronger effect = higher value
# [4] = inhibition of endothelial tube formation, primary screen, imaging, VEGF stimulated, CD31 staining, tube area, NPC library (AID 1117340;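 active means compound that reduces growth-factor-driven endothelial tube area in a mixed cell culture, no cutoff stated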); conditions: VEGF-stimulated ADSC/ECFC co-culture, at 10 µM, stronger effect = higher value
# [5] = glucagon-like peptide 1 release enhancers, primary assay, NCI-H716 cell line, NPC library (AID 1117341;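 active means compound raises GLP1 secretion from the human gut endocrine cells, with no numeric limit stated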; further: reference of the scale not given here); conditions: NCI-H716 cells, at 10 µM, stronger effect = higher value
# [6] = HCT116 colon cancer cell growth inhibition, primary screen, CellTiter-Glo luminescence, NPC library (AID 1117342;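 active means compounds that lower survival of HCT116 colon cancer cells in the luminescence readout, no numeric limit stated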); conditions: at 20 µM (top of the series)
# [7] = CellTiter-Glo luminescent readout of SW480 viability loss, NPC library primary (AID 1117343;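 active means compounds that lower viability of the colon cancer cells in the luminescence readout, with no numeric limit stated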); conditions: CellTiter-Glo luminescence; at 20 µM (top of the series) unless noted
# [8] = decreased DLD-1 cellular survival, CellTiter-Glo luminescent readout, NPC compound collection, primary HTS (AID 1117346;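 active means compounds that lower survival of DLD-1 colon cancer cells in the luminescence readout, no cutoff given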); conditions: DLD-1 viability, CellTiter-Glo luminescence; at 20 µM (top of the series)
# [9] = sensitizers of A549 cells to miR-34 induction, primary screen, imaging, A549 dox-inducible miR-34, nuclei and caspase counts (AID 1347080;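 active means compounds whose cell count with miR-34 switched on is under 0.7 times the count with it off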); conditions: A549 miR-34 inducible, Hoechst nuclei count, 48 h
# [10] = phospholipid biosynthesis inhibitors in animal cells, primary screen, cell-based, LOPAC library, screen 4 (AID 1347384; call rule not given here); conditions: phospholipid biosynthesis inhibition screen, at 10 µM
# [11] = viability rescue of complex I mutant cybrids, primary screen, cell-based, galactose medium, ATP luminescence (AID 1645843;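 active means z-score of at least 1.8 in each of two replicates, scored against plate mean and spread of sample wells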;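 further: positive z means more ATP and so rescue of galactose-driven cybrid death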); conditions: complex I mutant cybrid cells, 72 h, stronger effect = higher value
# [12] = survival rescue of mitochondrial mutant cells in low glucose, primary screen, MELAS cybrids, Rieske KO mouse fibroblasts, CellTiter-Glo (AID 1508586;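 active means mean z-score across replicates of 1.96 or higher in either the MELAS or the Rieske mutant cell line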;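 further: z relative to plate mean and SD of compound and empty wells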)
# [13] = stronger effect = lower value, cell number ratio, induced over uninduced
# [14] = measured here: relative caspase fold change +Dox/-Dox
# [15] = measured here: total cells with miR-34 induction, stronger effect = lower value
# [16] = measured here: total cells without miR-34 induction
# [17] = MELAS cybrid survival, CellTiter-Glo 48 h, stronger effect = higher value
# [18] = Rieske KO mouse fibroblast survival, CellTiter-Glo 72 h
SMILES,nuclear beta-catenin stimulation ([1]; at 10 µM),"nuclear beta-catenin stimulation ([1]; stimulation, at 2 µM) [%]",insulin secretion stimulation [2],viability decrease [3],tube area decrease [4],GLP1 secretion stimulation [5],inhibition of viability [6],viability decrease (inhibition) [7],viability decrease (inhibition) [8],"fold change [9, 13]","fold change [9, 14]","cell count [9, 15]","cell count [9, 16]",outcome [10],z-score [11],"z-score [12, 17]","z-score [12, 18]"
O=C(O)CN(CCOCCOCCN(CC(=O)O)CC(=O)O)CC(=O)O,0% (inactive),0,1.45% (inactive),16.3% (inactive),6.4% (inactive),1.8% (inactive),5.2% (inactive),-13.8% (inactive),1.8% (inactive),0.942 (inactive),1.12,9820,10400,inactive,0.34 (inactive),,
O=C(NCC1CN(c2ccc(N3CCOCC3=O)cc2)C(=O)O1)c1ccc(Cl)s1 (stereo not given),1.8% (inactive),-0.7,0.5% (inactive),55.9% (active),-0.6% (inactive),-0.6% (inactive),51.2% (active),-16% (inactive),9.9% (inactive),0.99 (inactive),0.417,7630,7700,,,-0.316 (inactive),-0.0771
CCCCCCCCCCCCCCC[C@H](O)[C@@H](N)CO,43.1% (active),1.5,1% (inactive),72.1% (active),17.5% (inactive),7.7% (inactive),69.8% (active),143% (active),104% (active),0.915 (inactive),1.42,5120,5600,,,,
OCCN1CCN(CCCN2c3ccccc3C=Cc3ccccc32)CC1,-0.5% (inactive),1.3,13.8% (inactive),5.9% (inactive),15% (inactive),2% (inactive),56.9% (active),80.2% (active),37.9% (inactive),1 (inactive),2.29,8600,8590,inactive,-0.685 (inactive),-0.305 (inactive),-0.132
CCN1CCc2nc(N)oc2CC1,-1.7% (inactive),0.3,0.4% (inactive),2.7% (inactive),1.7% (inactive),-1.2% (inactive),5.2% (inactive),-29.1% (inactive),-18% (inactive),1.02 (inactive),1.71,10300,10100,inactive,0.29 (inactive),,
COc1cc(C=O)ccc1O,1.6% (inactive),0.8,0.7% (inactive),1.37% (inactive),1.2% (inactive),0.6% (inactive),-10.3% (inactive),49.1% (inactive),3.27% (inactive),0.931 (inactive),0.545,7990,8590,,,-0.504 (inactive),-0.136
